Screens from PubChem BioAssay.
Mtb MenB inh: Mtb MenB enzyme inhibition; inhibition, % (concentration not given with the values); P9WNP5; MenB enzyme assay, absorbance read-out; hit rate 0.43% among 100,000; AID 540299; in the data active = inhibition above about 21%, passing the limit was not always enough
Polio RdRp inh: inhibitors of poliovirus RNA polymerase binding and polymerization | hit rate 0.66% among 150,000 | P03300 | poliovirus polymerase elongation, fluorescence polarization; active compounds read low | % elongation, % (compound at 16.7 µg/mL); in the data active = % elongation below about 90%
AID504770: E. coli YBA685 growth inhibition, screen for V. cholerae RctB inhibitors; z-score (no concentration beside the values); hit rate 0.27% among 130,000; E. coli YBA685 rctB-dependent plasmid, OD600 growth, 3 h; active compounds read low; in the data active = z-score below about -2, passing the limit was not always enough
MbtI inh: MbtI salicylate synthase inhibition; hit rate 0.89% among 100,000; P9WFX0; AID 493033; inhibition, % (test concentration not listed); purified MbtI enzyme, fluorescence intensity read-out; in the data active = inhibition mostly above about 56%, no sharp cut-off; inactive = mostly below about 77%
Target sequence (P9WFX0 whole entry, looked up): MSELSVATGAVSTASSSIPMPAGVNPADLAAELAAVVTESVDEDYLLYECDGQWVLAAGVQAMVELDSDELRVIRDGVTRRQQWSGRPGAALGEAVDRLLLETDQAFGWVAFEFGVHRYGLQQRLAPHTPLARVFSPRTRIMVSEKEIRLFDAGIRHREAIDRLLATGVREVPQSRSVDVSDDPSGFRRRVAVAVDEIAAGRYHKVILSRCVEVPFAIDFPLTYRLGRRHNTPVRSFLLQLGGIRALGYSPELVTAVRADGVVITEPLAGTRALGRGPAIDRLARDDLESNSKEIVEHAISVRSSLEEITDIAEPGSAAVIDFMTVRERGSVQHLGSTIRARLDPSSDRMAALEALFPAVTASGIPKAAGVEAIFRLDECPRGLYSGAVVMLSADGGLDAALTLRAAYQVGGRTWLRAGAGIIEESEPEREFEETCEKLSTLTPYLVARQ
Numbers without * were called inactive; . = no result shown; ! = a repeat was not active. Hits are enriched below; roughly 1.5% of the tested compounds scored in any of these assays.

SMILES	Mtb MenB inh	Polio RdRp inh	AID504770	MbtI inh
O=c1cc(-c2ccccc2)sc(=O)[nH]1	5	108	-0.1	.
COc1ccc(CCNC(=S)N2CCCC(C(F)(F)F)C2)cc1 (stereo not given)	-8	80*	-0.5	84*
Cc1ccc(SCc2[nH]nc3c2C(c2ccoc2)C(C#N)=C(N)O3)cc1 (stereo not given)	-54	103	3.8	8
CSC(N)=Nc1ccc(F)cc1	.	.	0.45	.
CC1(C)Cc2c(c(N3CCOCC3)nc3sc4c(c23)N2C(=O)CCC2(C)NC4=O)CO1 (stereo not given)	-11	101	0.3	-23
CC(C)NC(=O)/C(C#N)=C/c1ccccc1	-27	101	0	-4
COc1ccc(C(=O)NCc2cn3ccc(C)cc3n2)cc1	.	107	.	.
CN(C)c1ccc(C2=CC=CC(=C3C=CC(=[N+](C)C)C=C3)O2)cc1	-53	99	1	84*
CCCN1CCCc2cc(CN)ccc21	-77	26*	-0.5	31
Cc1cc(C)c2c(-n3cccc3)n[nH]c2n1	.	.	-0.9	.
O=S1(=O)C=CC2ON=C(c3c(Cl)cccc3Cl)C21 (stereo not given)	-12	102	-1.6	2
Cc1cc(C)c(NC(=O)c2oc3c(c2C)-c2[nH]ncc2CC3)c(C)c1	.	108	.	.
CCOc1ccc(-c2cc(CCCC(=O)NCc3ccccc3)no2)cc1	.	.	1.4	.
Oc1c(C(c2cccs2)N2CCCCC2)ccc2cccnc12 (stereo not given)	-76	135	0.1	97*
COc1ccc2cc(/C=N/NC(N)=O)c(Cl)nc2c1	3	107	-0.2	-4
CC1=CC(=N/C(C)=N/S(=O)(=O)c2ccc(C)cc2)C=C(C)C1=O	3	105	1.4	86*
C=CCC1Cc2ccccc2C(CC=C)N1 (stereo not given)	39*	100	-0.1	-3
O=C1CS/C(=N/S(=O)(=O)c2ccccc2)N1C1CCCCC1	-13	104	-0.9	-4
O=S(N=C(c1ccccc1)c1ccccc1)c1ccccc1 (stereo not given)	-21	101	-0.75	68*
CCSc1nc2c(c(=O)[nH]c(=O)n2C)n1CC	-1	98	-0.45	98*
Nc1c(S(=O)(=O)c2ccccc2)c2nc3ccccc3nc2n1CCNC(=O)c1cccs1	-17	101	-0.35	101
Oc1nc2ccccn2c1-c1c(O)nc2ccccn12	.	21*	1.6	6
Cc1cc(-n2c(C)cc(CNC3CC(C)(C)NC(C)(C)C3)c2C)no1	5	101	-0.35	8
COc1ccc(CCNC(=S)N2CCCC2)cc1OC	-24	100	-0.95	-16
COC(=O)c1[nH]c2ccccc2c1S(=O)c1ccccc1 (stereo not given)	-18	102	-0.45	16
SMILES	Mtb MenB inh	Polio RdRp inh	AID504770	MbtI inh
COCCCNC(=O)c1cc(-c2cccnc2)nc2ccc(S(=O)(=O)N3CCC(C)CC3)cc12	.	47*	.	.
CN(C)Cc1nc2ccccc2c(=O)n1CC#N	9	113	1.2	5
CC(C)c1nnc(SCC(=O)Nc2ccc(Cl)cc2)n1N	3	104	-0.65	89*
CCOC(=O)c1c(NC(=O)c2cc(C)on2)sc(C)c1C	.	78*	.	.
Cc1nc2c3ccccc3nc(NNC(=O)CCC(=O)N3CCN(c4ccccc4)CC3)n2n1	.	85*	.	.
CCn1cc(C(=O)O)c(=O)c2cc(F)c(N3CCN(C(=O)c4ccccc4F)CC3)cc21	-7	100	-3.8*	40
CCN(CC)C(=S)C(=O)Nc1cc(C(F)(F)F)cc(C(F)(F)F)c1	-26	86*	0.7	.
O=C(Nc1ccc2c(c1)OCCO2)C1CCCN(S(=O)(=O)Cc2ccccc2)C1 (stereo not given)	56*	101	1.1	0
N#Cc1c(Nc2ccccc2Cl)s[nH]c1=O	-14	102	-1.6	67
CC(=O)c1ccc(NC(=O)C2=CC(c3ccc(C)cc3)=NS(=O)(=O)N2C)cc1	.	8.0*	.	.
Cc1ccc(NC(=O)c2ccc(CN3CCCn4nc(C)cc43)cc2)c(C)c1	-8	99	-0.1	-10
COc1ccc(-c2nnc3sc(C(C)N4C(=O)c5ccccc5C4=O)nn23)cc1 (stereo not given)	-11	102	-0.25	5
O=C(Sc1ccc(C(F)(F)F)cn1)c1csc(C2COc3ccccc3O2)n1 (stereo not given)	-12	102	-1.2	71*
O=C1NC(=O)C(C(c2ccccc2)c2ccccc2)C(=O)N1	32*	99	1.1	1
COc1ccccc1-n1cnnc1SCC(N)=O	-108	107	0.7	6
Cc1cccc(NC(=O)Nc2cccc(C)c2)c1	-14	100	2.6	-6
NC(=O)c1ccc(NC(=O)CSC(=O)c2ccccc2)cc1	.	102	-0.6	70*
S=C(c1cccs1)N1CCCC1	-4	101	0.8	.
CCOc1cc2c(cc1OCC)C1C(C(=O)N(CC)CC)c3ccccc3C(=O)N1CC2 (stereo not given)	-20	103	-1.5	-4
O=S(=O)(N=C1SCCS1)c1ccccc1	.	.	-0.2	.
